HCV inh – qHTS Assay for Inhibitors of Hepatitis C Virus (HCV) | Potency, µM (doses to about 41.8 µM), inactives show top-dose activity change, negative = inhibition, hits mostly inhibitors | Huh7.5.1 HCVcc-Cre infection, luciferase reporter, 44 h | actives 3.4% (n = 340,000); active = well fitted inhibition curve with a large enough effect; inconclusive = small, poorly fitted or top-dose-only effect, or another doubt; inactive = no such curve, though single readings can be large or run the other way
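Luciferase read-out (15 sec integration) after a 15 min room-temperature substrate step quantifies HCVcc-Cre infection. Cells, 1,000 per well, had compound added 4 h post-plating, then virus at ~0.5 moi, and were cultured 44 h.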
VACV mCherry inh – qHTS for Stage-Specific Inhibitors of Vaccinia Orthopoxvirus: mCherry Reporter Primary qHTS. AID 720579, 2013. actives 0.63% (n = 310,000). Vaccinia virus mCherry reporter infection, fluorescence. Potency, µM (doses to about 36.5 µM), inactives show at the highest dose activity change, negative = inhibition, hits mostly inhibitors; calls by dose curve; tested in A549 cells; note: nearly all actives have a fitted effect of over 35% in size
LASV entry inh – qHTS for Inhibitors of binding or entry into cells for Lassa Virus; AID 540256, 2011; Potency, µM (series often up to 37.9 µM), for the others: at the top dose activity change, negative = inhibition, most hits filed as inhibitors; Lassa virus pseudotype entry inhibition, cell reporter; actives 1.2% (n = 300,000); calls by dose curve; tested in HEK293 cells; note: nearly all actives have a fitted effect of over 50% in size
MARV entry inh – qHTS for inhibitors of binding or entry into cells for Marburg Virus; actives 1.8% (n = 300,000); Potency, µM (top dose mostly 37.8 µM), for the others: at the highest dose activity change, negative = inhibition, usual class: inhibitors; Marburg virus pseudotyped entry inhibition, cell reporter; calls by dose curve; tested in HEK293 cells
Vaccinia Venus – qHTS for Stage-Specific Inhibitors of Vaccinia Orthopoxvirus: Venus Reporter Primary qHTS. Vaccinia virus Venus reporter expression, fluorescence. Potency, µM (titrated, usually from 36.5 µM), inactives show at the top dose activity change, negative = inhibition, hits mostly inhibitors. actives 0.46% (n = 330,000); calls by dose curve; tested in A549 cells; note: nearly all actives have a fitted effect of over 30% in size
* = called active by the depositor; i = inactive; ? = inconclusive; nt = no result given; [ ] = remark or other dose. The list is not random: actives were taken first. Their share in the collection is about 4.6%. % is set by controls: 0 for no effect and ±100 for the full control effect; potency is the fitted concentration of half-maximal effect.

SMILES	HCV inh	VACV mCherry inh	LASV entry inh	MARV entry inh	Vaccinia Venus
Cc1csc(C(C)N(C)C(=O)c2cnn(-c3nccc(-c4cc(C)sc4C)n3)c2C)n1 (stereo not drawn)	nt	-14%	nt	nt	-5%
CC[n+]1c(C=C2C=C(C)OC(C)=C2)sc2ccccc21	2.5µM*	-29%	5µM*	?	79%
COc1cccc(NC(=O)C2CCN(S(=O)(=O)c3cccc4nonc34)CC2)c1	nt	-7%	16%[46.1 µM]	?	-7%
CCC(C)(C)n1nnnc1C(c1cccs1)N1CC=C(c2ccc(F)cc2)CC1 (stereo not drawn)	?	-23%	?	15µM*	-26%
Oc1ccc2ccccc2c1CN1CCN(c2ccccc2)CC1	10%	nt	-7%	-23%	nt
Cc1ccc(S(=O)(=O)N2CCCCC2)cc1	6%	nt	nt	nt	nt
COC(=O)C(C(C)=O)[C@@H](NC(=O)OC(C)(C)C)c1ccccc1 (stereo partly drawn)	nt	nt	nt	-7%[14.2 µM]	nt
Cc1cc2cc(CNC(=O)NC3CCCCC3)ccc2[nH]1	-23%	-2%	23%	29%	-11%
C=CCn1cc(C(=O)NCCCOCC)c(=O)c2cc(S(=O)(=O)N(CC)CC)ccc21	-11%	nt	6.5µM*	-4%	nt
CC(C)=CCC/C(C)=C/CNC(=O)C[C@H]1C[C@H](C(=O)N2CCCCC2)[C@@]2(CCc3ccccc3)c3[nH]c4cc(-c5ccco5)ccc4c3CCN2C1=O	-15%[8.37 µM]	?	nt	nt	-6%
Cc1ccc(-n2cccn2)c(CN2CCCC(C(=O)c3ccc4c(c3)OCO4)C2)c1 (stereo not drawn)	?	i	?	10µM*	-17%
O=C(Nc1cccc(C(F)(F)F)c1)c1cccnc1	-4%	-4%	2%	-13%	-15%
CN(C)CCCn1c(N)c(S(=O)(=O)c2ccccc2)c2nc3ccccc3nc21	-6%	-20%[7.34 µM]	0%	-20%[46.1 µM]	-4%[7.34 µM]
CC(C)n1cnc2c(Nc3cccc(Cl)c3)nc(NCCCO)nc21	11µM*	?	nt	nt	10µM*
Cc1cc(C2=NNC(=NCCc3ccccc3)SC2)c(C)n1CC1CCCO1 (stereo not drawn)	11µM*	5%	-4%	?	-7%
CCCCC(=O)/C=C/n1c2c(oc1=S)CCCC2	nt	nt	nt	18µM*	nt
CC(=O)CSc1nnc2[nH]c(=O)cc(N)n12	nt	-10%	16%[46.1 µM]	nt	-13%
COc1ccc(CN2CCCC(Cn3cc(C(=O)N4CCCC4)nn3)C2)c(O)c1 (stereo not drawn)	nt	-10%	nt	nt	-9%
CN(C)S(=O)(=O)c1ccc(C(=O)Nc2cc(S(=O)(=O)Nc3ccccc3Cl)ccc2N2CCCCC2)cc1	?	-16%	5.2µM*	-11%	-6%
C=CCn1c(SCc2c(C)noc2C)nc2sc3c(c2c1=O)CCCC3	?	nt	?	21µM*	nt
CC1=C[C@@H](COCc2ccccc2)O[C@@]2(C1)C(=O)Nc1cccc(Br)c12	nt	nt	?	9%[14.2 µM]	nt
CC(CCc1ccc(O)cc1)N1CCOc2c(O)cc(-c3nc4ccccc4s3)cc2C1 (stereo not drawn)	nt	?	nt	nt	-33%
CCOC(=O)/C(=C/C=C1\Sc2cc(C)c(C)cc2N1CC)C(C)=O	11µM*	i	?	?	18%
Cc1ccc(NC(=O)c2ccc(OCc3c(C)noc3C)cc2)cc1C	4.5µM*	-19%	?	10µM*	-28%
CN(CCC#N)C(=O)COC(=O)c1ccccc1C(=O)c1ccc(Cl)c([N+](=O)[O-])c1	2.8µM*	-24%	?	?	-19%
SMILES	HCV inh	VACV mCherry inh	LASV entry inh	MARV entry inh	Vaccinia Venus
Oc1cccc(/C=N/N=C/c2cccc(O)c2O)c1O	-7%	i	11µM*	?	-15%
Cc1cc(C)n(Cc2ccc(NC(=O)c3ccc(COc4ccccc4Br)cc3)cc2)n1	4µM*	nt	?	?	nt
O=C(/C=C/c1ccc([N+](=O)[O-])cc1)Nc1cccc(S(=O)(=O)NC2=NCCCCC2)c1	25µM*	-21%	?	?	?
CC(=O)c1cccc(NCc2ccccc2-c2nnc(-c3ccccc3)o2)c1	nt	-15%	14%[46.1 µM]	20%[46.1 µM]	-7%
FC(F)(F)c1cc(C(F)(F)F)c2ccc(N/N=C/c3ccccc3)nc2n1	3%	nt	17%	-3%	-24%
OC(C[n+]1ccccc1Cl)c1ccccc1 (stereo not drawn)	nt	16%	nt	nt	-9%
Cc1ccc(C(=O)N/C(=C\c2cn(C)c3ccccc23)C(=O)NCCCN2CCOCC2)cc1	-4%	?	8%[46.1 µM]	-14%[46.1 µM]	-20%
Nc1nn(-c2ccccc2)c(N)c1N=Nc1ccc2c(c1)OCO2	?	?	?	8.9µM*	?
O=C(CN1C(=O)C2(SCC(=O)N2c2cccc(Cl)c2)c2ccccc21)NCCc1ccccc1 (stereo not drawn)	nt	-21%	?	nt	-21%
CCOc1ccc(NC(=O)COC(=O)c2ccccc2OCc2ccccc2Br)cc1	nt	-19%	nt	nt	-16%
CCOc1ccc(OCC)c(NS(=O)(=O)c2cc(-c3cc(C)no3)ccc2C)c1	nt	-6%	?	nt	-5%
Cc1ccc(NC(=O)Cn2c(=O)c(CNc3ccccc3)cc3cc4c(cc32)OCCO4)cc1	nt	-13%	0%[46.1 µM]	nt	-6%
COc1ccc(C2c3c(-c4ccccc4O)n[nH]c3C(=O)N2CCc2ccc(OC)c(OC)c2)cc1 (stereo not drawn)	?	?	5µM*	?	-30%
COC(=O)c1ccc(Nc2nc(-c3ccc(C)cc3)nc3ccccc23)cc1	nt	-19%	24%[46.1 µM]	12%[46.1 µM]	-18%
COCCCNCCCCOc1ccc(OCc2ccccc2)cc1	11µM*	-3%	nt	nt	-19%
Cn1c(=O)c2c(nc(NCc3ccc4c(c3)OCO4)n2Cc2ccccc2)n(C)c1=O	?	nt	?	4%[46.1 µM]	-48%
CN(C)CCNC(=O)/C(=C/c1ccc(-c2ccc(Cl)cc2Cl)o1)NC(=O)c1ccccc1	10µM*	?	?	6.3µM*	11µM*
COc1cc(NC(=O)COc2ccc(-n3ccnc3)cc2)cc(OC)c1	?	-1%	4%	-10%[46.1 µM]	-11%
NC1C(N)C(N)C1N (stereo not drawn)	nt	-6%	nt	nt	-12%
CCNC(=O)Cc1ccc(NC(=O)N2CCCCc3ccccc32)cc1	nt	-1%	-9%[46.1 µM]	nt	10%
CCCCCCCCCCCCCCCCCCN(CCCCCCCCCCCCCCCCCC)c1ccc(/C=C/c2ccc(C=O)cc2)cc1	nt	i	nt	nt	-15%
COc1ccc2nc(C)c3c(c2c1)OC(C)C3 (stereo not drawn)	-18%	nt	21%	3%	-11%
CCCNC1=C(C)C(=O)C2=C(C1=O)C(COC(N)=O)[C@]1(OC)C3NC3CN21 (stereo partly drawn)	?	?	?	6.3µM*	?
CCCCCCCCCCCC(=O)NC(C(=O)OCC)C(O)c1cccc([N+](=O)[O-])c1 (stereo not drawn)	-1%	-21%	?	11µM*	-29%

Assay outcomes as filed in PubChem.
